CRE Fsk mod: modulators of forskolin-stimulated CRE signaling in CHO cells. CHO CRE-bla reporter (cAMP response element driving beta-lactamase), forskolin EC10, beta-lactamase ratio. Potency, µM (series often up to 38.2 µM), for inactives: top-dose activity change, negative = inhibition, actives largely listed as activators. hit rate 2.5% among 71,000. AID 662; active means well fitted activation curve with a large enough effect in the signal ratio, with a control signal flat, not every such curve was filed as active; inconclusive means small, poorly fitted or top-dose-only effect, or effect the other way, or a change in a side signal; the % refers to the signal ratio; further: % of control where 0% means no effect
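CHO CRE-bla cells, overnight plating in Opti-MEM with 0.5% dialyzed FBS; cpd titration + EC10 NKH 477, 3 h 37 °C; CCF4 2 h RT; ex 405/em 460 vs 530 ratio → %Activity, AC50.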
ERK AVP block: inhibitors of vasopressin-stimulated ERK signaling pathway | HEK293-V1b, vasopressin-stimulated pERK AlphaScreen | Potency, µM (titrated, usually from 57.5 µM), for inactives: top-dose activity, negative = inhibition, most hits filed as inhibitors | hit rate 0.99% among 72,000 | AID 995; further: on the % scale 0 is the no-effect control and ±100 the full control effect; nearly all actives have a fitted effect of over 55% in size
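Phosphorylated ERK1/2 detected via AlphaScreen bead proximity in lysates of V1b-expressing HEK293 cells given 25 nM vasopressin for 5 min after 30 min compound exposure (37 °C). AC50 from Hill equation; basal DMSO 0%, vasopressin 100%.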
Peg3 imprint: inducers of genomic imprint erasure in mouse ES cells; mouse ES Peg3-LacZ reporter, beta-gal luminescence, 40 h; Potency, µM (doses to about 60.7 µM), for the others: at the top dose activity change, positive = activation, hits mostly activators; hit rate 0.02% among 110,000
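Readout: BetaGlo luminescence (5 min, room temp) for LacZ from the normally silent maternal Peg3 allele in female Peg3LacZ-Neo ES cells. Cells 300/well, 40 h, 37C, 5% CO2. Data normalized per plate to negative controls.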
IkB signaling: suppresses IkB signaling in ABC-DLBCL reporter cells. ABC-DLBCL IkBa-CBG/CBR dual luciferase ratio, 4 h; response scale: scaled: untreated 0%, proteasome inhibitor 100%. Potency, µM (series often up to 57.1 µM), for inactives: at the highest dose IkBa stabilization activation. hit rate 0.04% among 110,000; active means well fitted curve in the direction sought with a large enough effect in the signal ratio, not every such curve was filed as active; inconclusive means small, poorly fitted or top-dose-only effect, or a change in a side signal; the % refers to the signal ratio;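 further: the direction sought is a rising ratio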
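In this assay, an IκBα–CBG68 fusion accumulates when IKK-driven degradation is blocked; native CBR normalizes for cell number. OCI-Ly3 cells were treated 4 h with compound and doxycycline, then green and red light read after Chroma-Glo addition.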
* = called active by the depositor; ! = a repeat was not active; [ ] = dose if it differs, or a comment. This is one part of a sample in which hits are shown more often than they occur. Unless noted, the call rests on the fitted dose curve; in most records, active means well fitted curve in the direction sought with a large enough effect; inconclusive means small, poorly fitted or top-dose-only effect, or another doubt; inactive means no such curve, though single readings can be large; an effect the other way counts as inactive or inconclusive. Potency means the concentration at half of the fitted maximal effect.

For CN(C)c1ncc2nc(CCc3ccccc3)c(=O)n(Cc3cccs3)c2n1 the results were CRE Fsk mod 10µM*, ERK AVP block 63%, Peg3 imprint -14% and IkB signaling 2%[11.4 µM].
`CN1[C@@H]2CC(OC(=O)[C@@H](CO)c3ccccc3)C[C@H]1[C@H]1O[C@H]12` (stereo partly drawn) gave CRE Fsk mod -2%, ERK AVP block 5% and IkB signaling 3%.
For Nc1ncn([C@@H]2O[C@@H](CO)[C@@H](O)[C@H]2O)c(=O)n1 the results were CRE Fsk mod -2% and IkB signaling -11%.
COc1ccc(-c2nc(C#N)c(NCCc3ccccc3)o2)cc1 was read as CRE Fsk mod 19%, ERK AVP block 16µM*, Peg3 imprint 3% and IkB signaling -1%.
COc1ccccc1NC(=O)CSc1ncnc2c1oc1ccccc12 was read as CRE Fsk mod 1µM*, ERK AVP block 6%, Peg3 imprint -5% and IkB signaling 0%.
For O=C1[C@H]2[C@H]3[C@H](O)[C@H](O)C/C(=N/OCc4ccccc4)[C@H]3CC[C@@H]2C(=O)N1C1CCCCC1 the results were ERK AVP block 23%[11.5 µM].
`CC1(C)CC(NC(=O)c2coc(=O)c(Br)c2)CC(C)(C)N1` gave CRE Fsk mod 22%, ERK AVP block 20µM*, Peg3 imprint -21% and IkB signaling inconclusive.
`COc1ccc(-c2cc3nc4c(c(N5CCC6(CC5)OCCO6)n3n2)CCCC4)cc1` gave CRE Fsk mod 2µM*, ERK AVP block -4%, Peg3 imprint 11% and IkB signaling inconclusive.
For COc1ccc(Cc2nn3c(-c4cc(OC)c(OC)c(OC)c4)nnc3s2)cc1 the results were CRE Fsk mod 5µM*, ERK AVP block -27%, Peg3 imprint -14% and IkB signaling inconclusive.
`COc1ccc(CCNc2ncnc3c2c(-c2ccccc2)cn3-c2ccc(F)cc2)cc1OC` gave Peg3 imprint -10%[10.9 µM] and IkB signaling inconclusive.
Screening CCCCCn1c(=N)n(CC(O)COc2ccccc2OC)c2ccccc21 (stereo not drawn) returned CRE Fsk mod -16%, ERK AVP block 13µM*, Peg3 imprint 5% and IkB signaling inconclusive.
`O=C(OCC(=O)N1CCN(C(=O)c2ccco2)CC1)c1cc(-c2ccccc2)nc2ccccc12` gave CRE Fsk mod inconclusive, ERK AVP block 20µM*, Peg3 imprint -7% and IkB signaling inconclusive.
`CC(C)C[C@H](NC(=O)[C@@H](NC(=O)N[C@@H](Cc1ccccc1)C(=O)O)[C@H]1CCN=C(N)N1)C(=O)N[C@H](C=O)Cc1ccccc1` gave CRE Fsk mod 0% and IkB signaling 3%[11.4 µM].
For COc1ccccc1OCc1ccc(C(=O)NC(C)(C)C)o1 the results were CRE Fsk mod -1%, ERK AVP block 23%, Peg3 imprint -6% and IkB signaling 8%.
For COc1ccc2[nH]cc(CCNc3nc(-c4ccc(N(C)C)cc4)nc4ccccc34)c2c1 the results were CRE Fsk mod inconclusive, ERK AVP block inconclusive, Peg3 imprint -42% and IkB signaling -7%[11.4 µM].
For [N-]=[N+]=N[C@@H]1[C@H](O)[C@H](CO)O[C@@H]1n1cnc2c(N)ncnc21 the results were CRE Fsk mod 3%[7.6 µM], ERK AVP block 7%[11.5 µM], Peg3 imprint 10%[10.9 µM] and IkB signaling 2%[11.4 µM].
`CCc1cccc2nc3c(c([Si](C)(C)C)c12)Cn1c-3cccc1=O` gave CRE Fsk mod 13µM*, ERK AVP block 22% and Peg3 imprint -14%.
`Cc1cc2c(c(N)n1)c(=O)oc1ccccc12` gave CRE Fsk mod 2.5µM*, ERK AVP block -23%, Peg3 imprint -8% and IkB signaling -2%.
`CCOC(=O)c1c(NC(=O)CN2CCOCC2)sc2c1CCCC2` gave CRE Fsk mod 13µM*, ERK AVP block inconclusive, Peg3 imprint -24% and IkB signaling 2%.
For Fc1ccc(-c2cc3nc(-c4ccccc4)cc(N4CCN(CCN5CCOCC5)CC4)n3n2)cc1 the results were CRE Fsk mod 10µM*, ERK AVP block -19%, Peg3 imprint -21% and IkB signaling inconclusive.
For O=[N+]([O-])c1cc(Cc2cc([N+](=O)[O-])c3cccnc3c2O)c(O)c2ncccc12 the results were CRE Fsk mod -1%[7.6 µM], ERK AVP block 8%[11.5 µM], Peg3 imprint -1%[10.9 µM] and IkB signaling 5µM*.
Screening COc1ccc(-c2nc(C#N)c(NCc3ccc(F)cc3)o2)cc1OC returned CRE Fsk mod 4µM*, ERK AVP block 25µM*, Peg3 imprint -19% and IkB signaling inconclusive.
For CS(=O)(=O)Nc1cccc(-c2nccc(-n3ccnc3)n2)c1 the results were CRE Fsk mod inconclusive, ERK AVP block -18%, Peg3 imprint -7% and IkB signaling 0%[11.4 µM].
NC[C@H](O)C1CCCCCCC1 was read as CRE Fsk mod 1%, ERK AVP block 8% and IkB signaling -2%.
CON(C)C(=O)c1nnc2c3ccccc3n(S(=O)(=O)c3ccc(C)cc3)c2n1 was read as ERK AVP block 10%[11.5 µM].
For COc1ccc(-c2ccc3c(n2)CCCN3C[C@H](O)CN2CCCc3nc(-c4ccc(Br)cc4)ccc32)cc1 the results were ERK AVP block 0%[11.5 µM].
CC(=O)OC[C@@H]1O[C@H](CCON=C(C)C)C=C[C@@H]1OC(C)=O was read as ERK AVP block -9%[11.5 µM].
Screening CN1CCN(c2ncc3nc(-c4cccc(C#N)c4)c(=O)n(C)c3n2)CC1 returned CRE Fsk mod 13µM*, ERK AVP block -9%, Peg3 imprint -17% and IkB signaling -1%[11.4 µM].
Screening CO[C@H]1COC(=O)C/C=C\[C@H](C)[C@@H](OC)COC(=O)[C@@H](C)NC(=O)C/C=C\[C@@H]1C returned ERK AVP block 10%[11.5 µM].
`C[C@@]12CCC(=O)C=C1CC[C@@H]1[C@@H]2[C@H](O)C[C@]2(C)[C@@H]1CC[C@]2(O)C(=O)CO` gave CRE Fsk mod -2%[17.1 µM], ERK AVP block 8%[25.7 µM], Peg3 imprint -12%[16.8 µM] and IkB signaling 0.079µM*!.
For Nc1ccc(-c2nc3ccc(-c4nc5ccc(N)cc5[nH]4)cc3[nH]2)cc1 the results were ERK AVP block 13µM* and Peg3 imprint 2%.
`COC(=O)[C@@H]1C[C@H]1[C@@H](NC(=O)OCc1ccccc1)c1ccccc1` gave CRE Fsk mod 9%.
For CCCNC(=O)c1c(N)n(-c2cc(OC)cc(OC)c2)c2nc3ccccc3nc12 the results were CRE Fsk mod inconclusive, ERK AVP block inconclusive, Peg3 imprint -31% and IkB signaling inconclusive.
Cc1ccc(OCc2nnc(SCc3nc4ccccc4[nH]3)n2Cc2ccco2)cc1 was read as CRE Fsk mod inconclusive, ERK AVP block 32µM*, Peg3 imprint -6% and IkB signaling inconclusive.
For CCOc1ccccc1NC(=O)CCSc1nc2n[nH]c(C)c2c(=N)n1-c1ccccc1Cl the results were CRE Fsk mod 1.6µM*, ERK AVP block -15%, Peg3 imprint -30% and IkB signaling 2%.

Screening data deposited in PubChem BioAssay by National Center for Advancing Translational Sciences (NCATS).
